Experiment [1] deals with CRL-7250. Briefly: Cytotoxic Profiling of Annotated Libraries Using Quantitative High-Throughput Screening (AID 1296008). Further: potency means the concentration at half of the fitted maximal effect. On max response: on the % scale 0 is the no-effect control and ±100 the full control effect. The conditions noted are these: Five cell lines viability, CellTiter-Glo ATP luminescence, 48-72 h; max response: stronger effect = lower value. The method, boiled down: (§1)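 Cytotoxicity was measured as CellTiter-Glo ATP luminescence, read after 10 min at room temperature. Compound treatment of the cells lasted 48 or 72 hr at 37 degrees Celsius in a qHTS format.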

Experiment [2] concerns HEK293. Described as above. To be noted: Five cell lines viability, CellTiter-Glo ATP luminescence, 48-72 h; max response: stronger effect = lower value. The method, boiled down:
as §1
On the technique in general: In ATP-based viability assays light output follows the ATP content of the culture.

Experiment [3] deals with HaCat. The experiment is described as above. To be noted: Five cell lines viability, CellTiter-Glo ATP luminescence, 48-72 h; max response: stronger effect = lower value. In a few lines: as §1
The subject of experiment [4] is NIH3T3. The experiment is described as above. To be noted: Five cell lines viability, CellTiter-Glo ATP luminescence, 48-72 h; max response: stronger effect = lower value. The method, boiled down:
as §1

Experiment [5] deals with HACAT. Put plainly: qHTS assay to identify novel small-molecules to repurpose for Merkel cell carcinoma treatment (AID 1296009). The conditions noted are these: MCC and control cell lines, CellTiter-Glo viability, 72 h; at 44.8 µM (top of the series) unless noted. The method, boiled down:
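Cell viability measured by CellTiter-Glo following 72 hr compound treatment at 37 degree celsius, with NPC and MIPE libraries tested in 8- and 11-point concentration series.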
For orientation: qHTS replaces the single test concentration by a dilution series.

SMILES strings stand for the structures. Records with an inconclusive call do not appear. Active and inactive are the calls of the source. The call rests on the fitted dose curve; in most records, active means well fitted inhibition curve with a large enough effect; inconclusive means small, poorly fitted or top-dose-only effect; inactive means flat fitted curve, though single readings scatter.
Further: nearly all actives have a fitted effect of over 60% in size.

Turning to `Cc1cccc(CC(=O)N2CCc3c2ccc(-c2cn(C)c4ncnc(N)c24)c3F)n1`, the Potency in experiment [1] is 1840 nM (active); in experiment [2] it was 5800 nM (active). In addition, the outcome in experiment [3] and in experiment [5] was inactive. The max response in experiment [4] is 3.48% (inactive).

Take `CCNC(=O)Nc1ccc(-c2nc3c(c(N4CCOCC4C)n2)CCN(C2COC2)C3)cc1` (configuration not stated): the Potency in experiment [1] was 206 nM (active); in experiment [2] it was 1460 nM (active); in experiment [4] it was 2310 nM (active). The max response in experiment [3] was -28.1% (inactive).

Consider `COc1cc(C[C@H]2C(=O)OC[C@@H]2Cc2ccc(OC)c(OC)c2)ccc1O`, for which the Potency in experiment [1] is 508 nM (active); in experiment [2] it was 1010 nM (active). In addition, the call in experiment [3] and in experiment [5] was inactive. Also, in experiment [4], the max response was -24.5% (inactive).

On to `Cc1cc(-c2ncc(-c3cccnc3)cc2/C=C/c2ccccc2)cnc1-c1cccnc1`, for which the result in experiment [1], in experiment [3] and in experiment [5] was inactive. Also, in experiment [2], the Potency was 2590 nM (active). The max response in experiment [4] was 3.84% (inactive).

As to `CC(=O)C1=C(O)C=C2Oc3c(C(C)=O)c(O)c(C)c(O)c3[C@]2(C)C1=O`, the compound was called inactive in experiment [1], in experiment [3], in experiment [4] and in experiment [5]. Moreover, the max response in experiment [2] is 0.521% (inactive).

Consider `CC(=O)O[C@@H]1C[C@@]23C[C@@]24CC[C@H](O[C@@H]2OC[C@H](O)[C@H](O)[C@H]2O)C(C)(C)[C@@H]4CC[C@H]3[C@]2(C)[C@@H](O)C34O[C@H](C[C@@H](C)[C@@H]3[C@@]12C)[C@@H](C(C)(C)O)O4`, for which the max response was 4.08% (inactive) in experiment [1], -6.78% (inactive) in experiment [2] and 2.71% (inactive) in experiment [4]. Further, the call in experiment [3] and in experiment [5] was inactive.

As to `CC(C)C[C@@H]1NC(=O)[C@@H]2C[C@@]34C[C@@H]5[C@@]6(C)CCCC(C)(C)C6CC[C@@]5(C)N(c5ccccc53)[C@H]4N2C1=O` (some centres not stated), the figures for the Potency in experiment [1] and in experiment [2] were 502 nM (active) and 796 nM (active), respectively. The outcome in experiment [3] was inactive. In experiment [4], the max response was -3.44% (inactive). Moreover, in experiment [5], the outcome is “inactive [at 17.4 µM]”.

In the case of `COc1ccc(N(C(=O)Nc2c(C)cccc2C)c2cc(Nc3ccc(N4CCN(C)CC4)cc3)ncn2)c(OC)c1`, the Potency in experiment [1] was 2910 nM (active); in experiment [2], 14600 nM (active); in experiment [3], 7310 nM (active); in experiment [4] it was 2060 nM (active).

As to `CC[C@H]1CN(c2nc(N)c(C(N)=O)nc2Cl)CCN1C1CCN(Cc2ccc(Cl)cc2)CC1`, the max response is 4.79% (inactive) in experiment [1], -6.38% (inactive) in experiment [2] and 0.303% (inactive) in experiment [4]. The call in experiment [3] and in experiment [5] was inactive.

For `CCCCCCOC(=O)/N=C(\N)c1ccc(NCc2nc3cc(C(=O)N(CCC(=O)OCC)c4ccccn4)ccc3n2C)cc1`, the max response in experiment [1] is -1.92% (inactive); in experiment [3] it was -18.9% (inactive); in experiment [4], -4.93% (inactive). Further, the Potency in experiment [2] is 18400 nM (active).

Take `CC1(C(=O)Nc2ccc(F)nc2)CCCN1c1nc(Nc2cc(C3CC3)[nH]n2)c2cccn2n1` (configuration not stated): the Potency was 8200 nM (active) in experiment [1], 5170 nM (active) in experiment [2], 2060 nM (active) in experiment [3] and 4610 nM (active) in experiment [4].

Take `CNc1cc2[nH]c(=O)n(-c3ccc(NC(=O)NS(=O)(=O)c4ccc(Cl)s4)cc3)c(=O)c2cc1F`: the compound was called inactive in experiment [1], in experiment [3] and in experiment [5]. The max response is -0.0272% (inactive) in experiment [2] and 2.24% (inactive) in experiment [4].

Take `COC(=O)C1=CO[C@@H](O[C@@H]2O[C@H](CO)[C@@H](O)[C@H](O)[C@H]2O)[C@H]2[C@@H]1C=C[C@]21C=C([C@H](C)OC(=O)/C=C/c2ccc(O)cc2)C(=O)O1`: the Potency was 1220 nM (active) in experiment [1], 1720 nM (active) in experiment [2], 3850 nM (active) in experiment [3] and 3060 nM (active) in experiment [4].

Regarding `CS(=O)(=O)c1ccc(Oc2cc(F)cc(C#N)c2)c2c1[C@H](O)C(F)(F)C2`, the call in experiment [1] was inactive. Moreover, the max response in experiment [2] is 1.03% (inactive); in experiment [3], -0.258% (inactive); in experiment [4], -14.9% (inactive).

As to `C[C@H](Nc1ncnc2nc[nH]c12)c1cc2cccc(Cl)c2c(=O)n1-c1ccccc1`, the max response in experiment [1] is -26.4% (inactive); in experiment [2] it was -90.1% (inactive). Moreover, the Potency in experiment [4] is 4610 nM (active).

For the origin of these results see PubChem BioAssay (NCATS).
